From PubChem BioAssay (NCATS)
Records with an inconclusive call do not appear. A call without a number means that no potency is given here. The source made the active and inactive calls. The call rests on the fitted dose curve; in most records, active means well fitted inhibition curve with a large enough effect; inconclusive means small, poorly fitted or top-dose-only effect; inactive means flat fitted curve, though single readings scatter.

Experiment: qHTS to identify inhibitors of the type 1 interferon - major histocompatibility complex class I in skeletal muscle: primary screen against the NCATS Pharmaceutical Collection (AID 1347407)
Settings: human skeletal muscle cells, IFN-b-induced MHC-I HiBiT luminescence, 24 h; series mostly up to 45.9 µM
In short: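 Immortalized human myoblasts (C25cl48) with HiBiT knocked into endogenous HLA-B*08:01 were stimulated with 4.0 ng/ml IFN-beta and treated with compounds ([…] top 46 uM) for 24 hrs at 37 C. HiBiT lytic luminescence read.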

SMILES	Potency
FC1(F)C(F)(F)C(F)(F)C2(F)C(F)(F)C(F)(F)C(F)(F)C(F)(F)C2(F)C1(F)F (stereo unspecified)	inactive
COc1cc(N)c(Cl)cc1C(=O)NC1CCN(Cc2ccccc2)CC1	inactive
C[N+]1(C)CCC(=C(c2ccccc2)c2ccccc2)CC1	inactive
OCc1ccccn1	inactive
CN1CCN(c2cc3c(cc2F)c(=O)c(C(=O)O)cn3-c2ccc(F)cc2)CC1	inactive
O=C(Nc1cccc(C2=NCCN2)c1)Nc1cccc(C2=NCCN2)c1	inactive
NC(=S)N/N=C/c1cccnc1	inactive
CO[C@]12C[C@@H](COC(=O)c3cncc(Br)c3)CN(C)[C@@H]1Cc1cn(C)c3cccc2c13	inactive
COc1cc(C)nc(-n2nc(C)cc2OC)n1	inactive
N#CCC(=O)NN	inactive
CCCN(CCC)S(=O)(=O)c1ccc(C(=O)O)cc1	inactive
CCOc1cc(OCC)c(C(=O)CCC(=O)O)cc1OCC	inactive
O=[N+]([O-])c1ccc(/C=N\O)o1	inactive
O=C(CCN1CCN2CCCC2C1)N1c2ccccc2Sc2ccc(Cl)cc21 (stereo unspecified)	inactive
CC(C(=O)O)c1cccc(Oc2ccccc2)c1 (stereo unspecified)	inactive
CCCCCCCCCCCCCC(=O)OC(C)C	inactive
COc1ccc(-c2cc(C(F)F)nn2-c2ccc(S(N)(=O)=O)cc2)cc1F	inactive
NS(=O)(=O)c1cc(C(=O)O)cc(N2CCCC2)c1Oc1ccccc1	inactive

SMILES	Potency
O=C(O)c1ccc(S(=O)(=O)N(Cl)Cl)cc1	inactive
CC(C)n1c(/C=C/[C@@H](O)C[C@@H](O)CC(=O)O)c(-c2ccc(F)cc2)c2ccccc21	inactive
Cc1cccc(C)c1NC(=O)CN1CCCC1	inactive
CCCCCCCC/C=C\CCCCCCCCN	inactive
CCCCN1C[C@H](O)[C@@H](O)[C@H](O)[C@H]1CO	inactive
COP(=O)(OC)OC(c1ccc(Cl)cc1)P(=O)(OC)OC (stereo unspecified)	inactive
CCN(CC)CCOC(=O)C(Cc1cccc2ccccc12)CC1CCCO1 (stereo unspecified)	inactive
O=C(O)P(=O)(O)O	inactive
CC(=C(CCOC(=O)C(C)C)SSC(CCOC(=O)C(C)C)=C(C)N(C=O)Cc1cnc(C)nc1N)N(C=O)Cc1cnc(C)nc1N	inactive
CN1CCc2cccc3c2[C@H]1Cc1ccc(O)c(O)c1-3	inactive
NCc1ccccc1Sc1ccccc1CO	inactive
C[C@H]1[C@H]2CC[C@H]3[C@@H]4CC=C5C[C@@H](N(C)C)CC[C@]5(C)[C@H]4CC[C@]23CN1C	inactive
CCN1CCCC(OC(=O)C(c2ccccc2)c2ccccc2)C1 (stereo unspecified)	inactive
CCCc1ncc(C[n+]2ccccc2C)c(N)n1	inactive
CN(C)CCC[C@@]1(c2ccc(F)cc2)OCc2cc(C#N)ccc21	inactive
COc1cc(C(=O)NCc2ccc(OCCN(C)C)cc2)cc(OC)c1OC	inactive
CCOc1ccccc1OCCN[C@H](C)Cc1ccc(OC)c(S(N)(=O)=O)c1	inactive
Nc1ccc(C(=O)NCC(=O)O)cc1	inactive
